Assay [1] in a line: qHTS assay for small molecule agonists of the p53 signaling pathway (AID 651631; calls by dose curve; note: nearly all actives have a fitted effect of over 15% in size). The method, boiled down: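 HCT-116 p53RE-bla reporter line, 16 h compound treatment at 37 °C, then fluorescence after 2 h with B/G FRET substrate.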
(In general: qHTS replaces the single test concentration by a dilution series.)

Assay [2] in a line: qHTS assay for small molecules that induce genotoxicity in human embryonic kidney cells expressing luciferase-tagged ATAD5 (AID 651632). Note: nearly all actives have a fitted effect of over 15% in size. Note: potency is the fitted concentration of half-maximal effect. The method, boiled down:
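Concentration-response screen for ATAD5 upregulation in HEK293T luciferase reporter cells; 16 hr treatment at 37C, then luminescence after 30 min with Amplite at room temperature.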

A short description of assay [3]: qHTS assay for small molecule agonists of the p53 signaling pathway - cell viability (AID 651633; calls by dose curve;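 note: p53RE-bla HCT reporter cells with a stable beta-lactamase p53 reporter; series mostly up to about 83 µM; nearly all actives have a fitted effect of over 30% in size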). In a few lines:
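Viability counter-read: CellTiter-Glo luminescence (30 min, room temperature) in the same p53RE-bla plates. These plates had been exposed to compounds for 16 h at 37 C.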

A short description of assay [4]: qHTS assay for small molecules that induce genotoxicity in human embryonic kidney cells expressing luciferase-tagged ATAD5 - cell viability (AID 651634; calls by dose curve; note: nearly all actives have a fitted effect of over 25% in size). The method, boiled down:
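15.5 hr compound or vehicle exposure of HEK293T cells expressing luciferase-tagged ATAD5 at 37C; live-cell protease activity is read by fluorescence after 30 min of CellTiter-Fluor.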

The nature of assay [5]: qHTS assay for small molecule disruptors of the mitochondrial membrane potential - cell viability (AID 720634; calls by dose curve;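 note: human HepG2 liver cancer cells; series mostly up to about 83 µM; nearly all actives have a fitted effect of over 20% in size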). The method, boiled down: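 In this qHTS format, HepG2 cells plated overnight were pinned with compound, incubated 1 hr, and assayed for ATP luminescence with CellTiter-Glo after m-MPI dye addition.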
A short description of assay [6]: qHTS assay for small molecule disruptors of the mitochondrial membrane potential (AID 720635). In a few lines:
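Mitochondrial membrane potential tracked with Mito-MPS dye, red aggregates (ex 540/em 590 nm) against green monomers (ex 490/em 535 nm). Compound treatment 1 hr at 37C, dye 30 min in HepG2.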

The nature of assay [7]: qHTS assay to test for compound auto fluorescence at 590 nm (red) in HepG2 cells (AID 720674). The method, boiled down: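 Red autofluorescence (Ex/Em 540/590 nm, Rose Bengal sodium equivalents) was measured in HepG2 cells, 2,000 per well in MEM plus 10% FBS, plated overnight at 37 C. Readings were taken 1 hr after adding 23 nL compound or DMSO, at 37 C and 5% CO2.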
Assay [8] in a line: qHTS assay to test for compound auto fluorescence at 460 nm (blue) in HEK293 cells (AID 720678). The method, boiled down:
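After cell attachment (4-5 hr, 37C), compounds were pinned onto HEK293 monolayers in 10% dialyzed FBS medium. The blue channel (405/460 nm) was read following overnight culture. Equivalency was calculated against triamterene.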

Assay [9] in a line: qHTS assay to test for compound auto fluorescence at 590 nm (red) in HEK293 cells (AID 720679). The method, boiled down:
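Plates of HEK293 cells (10% dialyzed FBS) are treated with 23 nL compound or DMSO vehicle after a 4-5 hr attachment period, incubated overnight at 37C, and read for red fluorescence at 540/590nm.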

A short description of assay [10]: qHTS assay to test for compound auto fluorescence at 535 nm (green) in HepG2 cells (AID 720675).

Unmarked numbers belong to inactive results. Records with an inconclusive call do not appear. Calls of active or inactive are those of the source. Unless noted, calls come from the whole dose curve; as a rule, active = well fitted curve in the direction sought with a large enough effect in the repeat runs; inconclusive = weak or mixed curves; inactive = no such curve, though single readings can be large; an effect the other way counts as inactive or inconclusive.

Take `CCCCC1CCCCC(=O)O1` (stereo not drawn): the Potency result in assay [1], in [2], in [3], in assay [4], in assay [5] and in assay [6] was “inactive” each time. In addition, in assay [8], the Potency entry was “inactive”. Also, the outcome in assay [7] and in assay [9] was inactive.
As to `CCCCCN(CCCCC)C(=O)C(CCC(=O)O)NC(=O)c1ccc(Cl)c(Cl)c1` (stereo not drawn), the Potency result in assay [1], in assay [2], in [3], in assay [4], in [5] and in assay [6] was “inactive” in each case. Besides, the Potency entry in assay [8] is “inactive”. The call in assay [7] and in assay [10] was inactive.
`CCC(=O)/C=C/c1ccc(OC)cc1`: the Potency result in assay [1], in assay [2], in [3], in assay [4], in assay [5] and in assay [6] was “inactive” in each case. Besides, in assay [8], the Potency result was “inactive”. Besides, the compound was called inactive in [7], in assay [10] and in assay [9].
Consider `CC(=O)N[C@@H](CCC(N)=O)C(=O)O`, for which the Potency result in [1], in [2], in assay [3], in assay [4], in assay [5] and in assay [6] was “inactive” in each case. In assay [8], the Potency entry was “inactive”. Moreover, the result in assay [7], in assay [10] and in [9] was inactive.
For `O=C1OC(=O)c2cc([N+](=O)[O-])ccc21`, the Potency result in assay [1], in assay [2], in [3], in [4], in assay [5] and in assay [6] was “inactive” in each case. Besides, in assay [8], the Potency result was “inactive”. Further, the compound was classed as inactive in assay [10].
With `CC(O)CN(CCCN(C)C)CCCN(C)C` (stereo not drawn), the Potency result in [1], in assay [2], in assay [3], in [4], in [5] and in [6] was “inactive” each time. The Potency result in assay [8] was “inactive”. The call in assay [7], in [10] and in [9] was inactive.
For `C=CCOc1nc(OCC=C)nc(OCC=C)n1`, the Potency result in [1], in [2], in assay [3], in assay [4], in assay [5] and in assay [6] was “inactive” in each case. In addition, the Potency entry in [8] was “inactive”. Besides, the compound was classed as inactive in [7], in assay [10] and in assay [9].
As for `OCCN1C[C@H](O)[C@@H](O)[C@H](O)[C@H]1CO`, the Potency entry in [1], in assay [2], in assay [3], in assay [4], in assay [5] and in [6] was “inactive” throughout. Moreover, the Potency entry in assay [8] is “inactive”. For the same compound, the outcome in [10] and in assay [9] was inactive.
For the compound `CC(C)N1C(=O)c2ccccc2C1=O`, the Potency result in assay [1], in assay [2], in [3], in assay [4], in assay [5] and in assay [6] was “inactive” each time. The Potency entry in assay [8] was “inactive”. Moreover, the outcome in [7], in assay [10] and in assay [9] was inactive.
As to `C#CC(C)(O)CC(C)C` (stereo not drawn), the Potency result in assay [1], in assay [2], in assay [3], in assay [4], in assay [5] and in [6] was “inactive” throughout. For the same compound, the Potency result in assay [8] was “inactive”. In addition, the outcome in assay [7], in assay [10] and in assay [9] was inactive.
Turning to `CCOC(=O)[C@H](CCc1ccccc1)N[C@@H](C)C(=O)N1CCC[C@H]1C(=O)O`, the Potency entry in assay [1], in assay [2], in assay [3], in assay [4], in assay [5] and in [6] was “inactive” each time. The Potency result in [8] was “inactive”. Besides, the compound was called inactive in assay [7] and in assay [9].
For the compound `O=C(O)/C=C/c1ccc(/C=C/C(=O)O)cc1`, the Potency result in [1], in assay [2], in assay [3], in assay [4], in assay [5] and in [6] was “inactive” each time. The Potency result in [8] was “inactive”. The outcome in assay [7], in [10] and in [9] was inactive.
As to `COC(=O)[C@H]1[C@H]2C[C@@H]3c4[nH]c5cc(OC)ccc5c4CCN3C[C@H]2C[C@@H](OC(=O)COc2ccc(OC)cc2)[C@@H]1OC`, the Potency result in assay [1], in assay [2], in assay [3], in [4], in assay [5] and in assay [8] was “inactive” each time. For the same compound, the outcome in assay [7], in [10] and in [9] was inactive.
For the compound `OCC(O)[C@@H](O)[C@H](O)[C@H](O)CO[C@H]1O[C@H](CO)[C@@H](O)[C@H](O)[C@H]1O` (stereo partly drawn), the Potency entry in assay [1], in assay [2], in assay [3], in assay [4], in [5] and in assay [8] was “inactive” in each case. Moreover, the outcome in assay [7], in assay [10] and in [9] was inactive.
On to `COC(=O)CCCCCCCCC(=O)OC`, for which the Potency result in assay [1], in assay [2], in assay [3], in assay [4], in assay [5] and in [8] was “inactive” throughout. The compound was classed as inactive in [10] and in [9].
With `CCCCCCCCC=O`, the Potency result in [1], in assay [2], in [3], in assay [4], in [5] and in [8] was “inactive” in each case. Further, the compound was called inactive in assay [7], in [10] and in assay [9].
Take `C=C(C)C(=O)NCCCN(C)C`: the Potency entry in [1], in assay [2], in assay [3], in assay [4], in [5] and in assay [8] was “inactive” in each case. Moreover, in assay [7], the outcome was inactive.
With `CCCCCOC(=O)Nc1nc(=O)n([C@@H]2O[C@H](C)[C@@H](O)[C@H]2O)cc1F`, the Potency result in assay [1], in assay [2], in assay [3], in assay [4], in [5] and in assay [8] was “inactive” in each case. For the same compound, in assay [10], the call was inactive.
As for `CCCCc1ccc(N)cc1`, the Potency result in assay [1], in [2], in assay [3], in assay [4], in [5] and in [8] was “inactive” in each case. The result in assay [7], in assay [10] and in assay [9] was inactive.
Take `CCC(=O)Nc1cccc(N)c1`: the Potency result in assay [1], in assay [2], in assay [3], in assay [4], in assay [5] and in [8] was “inactive” each time. The result in assay [7] and in assay [9] was inactive.
On to `CCCCCCC(=O)OCC`, for which the Potency entry in [1], in assay [2], in assay [3], in assay [4], in assay [5] and in assay [8] was “inactive” each time. The compound was called inactive in assay [7], in [10] and in assay [9].
As for `Cn1ccc2cc3c(cc21)CCN3C(=O)Nc1cccnc1`, the Potency result in assay [1], in assay [3], in assay [4], in assay [5] and in [8] was “inactive” throughout. For the same compound, the Potency in assay [2] was 11.9 µM (active). Further, the result in [7], in assay [10] and in assay [9] was inactive.
Take `Cc1cc(C)cc(OCC2CNC(=O)O2)c1` (stereo not drawn): the Potency entry in assay [1], in [2], in assay [3], in [4], in assay [5] and in [6] was “inactive” each time. Besides, the Potency result in assay [8] was “inactive”. For the same compound, the call in assay [10] and in assay [9] was inactive.
For the compound `CC(C)COC(=O)c1ccccc1O`, the Potency entry in assay [1], in [2], in assay [3], in assay [4], in assay [5] and in assay [8] was “inactive” in each case. In addition, the call in [7], in assay [10] and in [9] was inactive.
For the compound `COC(=O)CCCC(=O)O`, the Potency result in assay [1], in assay [2], in [3], in [4], in [5] and in assay [8] was “inactive” in each case. In [7], the compound was classed as inactive.

Values taken from PubChem BioAssay (Tox21).
